Compound activity as filed in PubChem BioAssay.
The sample as a whole holds a higher share of hits than the screen did.
Bm FixLJ act = increases Burkholderia fixLJ two-component signaling; B. multivorans fixK-promoter GFP reporter, 18 h; active compounds read high; z-score (concentration not given with the values); 29,000 compounds, 0.3% hits; AID 1918990;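 active = replicate mean overnight rise in green fluorescent reporter signal, 3 or more SD over negative controls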
* marks the source's active call; other numbers are inactive results.

SMILES	Bm FixLJ act
O=C(Cn1ncc2c3ccccc3n(Cc3ccc(Cl)cc3)c2c1=O)NCCC1=CCCCC1	6.4*
Cc1n[nH]c(C)c1CCNC(=O)N1CCCC(Cc2nc3ccccc3[nH]2)C1 (stereo not drawn)	-0.35
CCC(NC(=O)c1cccc(OC)c1F)c1nc(C)c(C)s1 (stereo not drawn)	0.15
COc1ccc(Nc2c3c(nc4ccccc24)CCC3)cc1Cl	-3.5
COc1ccc(CN2CCn3nc(CNc4cnccn4)cc3C2)cn1	-2.1
CC1CCC(NC(=O)Cn2ncc3c4ccccc4n(Cc4ccc(Cl)cc4)c3c2=O)CC1 (stereo not drawn)	2.9
O=C(Cn1ncc2c3ccccc3n(Cc3ccc(Cl)cc3)c2c1=O)NC1CCCCCC1	11*
Cc1cccc(NC(=O)CCS(=O)(=O)c2cc(Br)cc3c2N(C(=O)C2CC2)CC3)c1C	0.77
COc1ccc(C2=C(N3CCN(c4cc(C)ccc4C)CC3)c3ccccc3C2=O)cc1	-0.78
Cc1ccccc1Cn1c2ccccc2c2cnn(CC(=O)NC3CCCCCC3)c(=O)c21	-1.2
COc1ccc(C(=O)c2oc3ccccc3c2NC(=O)c2ccc(F)cc2)cc1	-0.26
CN(C)C(=O)CC(O)c1cc2n(n1)CCN(CC=Cc1ccccc1)C2 (stereo not drawn)	-0.4
Nc1c(C(=O)Nc2ccccc2Br)sc2nc(-c3cccs3)ccc12	-4.1
CN(c1ccc(C(=O)NCc2noc(-c3cccs3)n2)cc1)S(C)(=O)=O	-0.06
Cc1ccccc1NC(=O)CCS(=O)(=O)c1cc(Br)cc2c1N(C(=O)C1CC1)CC2	0.43
CCC(=O)N1CCc2cc(Br)cc(S(=O)(=O)CCC(=O)Nc3cccc(C)c3C)c21	3.4*
CC(C)c1nc(C(=O)NC2COCC2Cc2ccnc3ccccc23)cs1 (stereo not drawn)	-1.7
COc1ccc(C2=C(N3CCN(c4cc(Cl)ccc4C)CC3)c3ccccc3C2=O)cc1	-0.7
COc1ccc(OC)c(NC2=C(c3ccccc3)C(=O)c3ccccc32)c1	-0.05
COCCN1CCCC2(CCN(c3cc(=O)[nH]cn3)C2)C1=O (stereo not drawn)	0.57
COc1ccccc1C(=O)Nc1c(C(=O)c2ccccc2)oc2ccccc12	3.7*
COc1ccc(CNC(=O)c2ccc(CNS(=O)(=O)c3ccc(OC)cc3)cc2)cc1	0.21
CCc1[nH]nc(C(=O)N2CCC3(CC2)c2nc[nH]c2CCN3C(=O)COC)c1C	0.04
COCCC(=O)NC(c1cnc2ccccc2c1)C1CC(O)C1 (stereo not drawn)	-0.17
Cc1nc(C(C)C)cc(N2CCC3(CCC(=O)N(Cc4ccncc4)C3)CC2)n1	-0.27
SMILES	Bm FixLJ act
COc1ccccc1NC(=O)c1sc(-c2ccc(Cl)cc2)cc1N	4.2*
Cc1cc(CC2CN(C(=O)c3ccc(F)c(O)c3)CC2O)n[nH]1 (stereo not drawn)	-0.32
COCCNc1nc2cc(C(=O)NC3CCC(N)C3)ccc2n1C (stereo not drawn)	-0.83
COCc1noc(CNC(=O)c2ccc(N(C)S(C)(=O)=O)cc2)n1	3*
Cc1cc(C)c(Cn2c3ccccc3c3cnn(CC(=O)NCCC4=CCCCC4)c(=O)c32)c(C)c1	-1.9
COc1ccccc1NC(=O)c1sc2nc3c(cc2c1N)CCCCCC3	-2.2
Cc1ccc(CSc2oc(-c3ccco3)nc2S(=O)(=O)c2ccc(C)cc2)cc1	-0.02
CCC(NC(=O)Cc1ccc(OC)cc1OC)c1ccc(C)cn1 (stereo not drawn)	-0.76
COc1ccc(NC2=C(c3ccccc3)C(=O)c3ccccc32)cc1Cl	3.8*
Cc1ccc(NC2=C(c3ccc(C(F)(F)F)cc3)C(=O)c3ccccc32)cc1C	3.3*
O=C(Cn1ncc2c3ccccc3n(Cc3ccccc3)c2c1=O)NCCc1ccc(Cl)cc1	0.29
Nc1c(C(=O)Nc2ccc(Cl)cc2F)sc2nc(-c3cccs3)ccc12	8.7*
COc1ccccc1OCC(=O)Nc1c(C(=O)c2ccc(C)cc2)oc2ccccc12	-2.1
CCC(C)Sc1oc(-c2ccco2)nc1S(=O)(=O)c1ccc(C)cc1 (stereo not drawn)	5.5*
CCOc1ccc2ncc3c(-c4cccc(OC)c4)nn(-c4ccccc4)c3c2c1	3.3*
Cc1cc(NC(=O)CN2CCC(C(=O)NCc3ccccn3)CC2)no1	0.66
COC(=O)c1ccc([C@@H]2Nc3c(C)cc(C)cc3[C@@H]3C=CC[C@@H]32)cc1	-2.4
CS(=O)(=O)CCN1CCCC(c2ccnn2CC(=O)O)C1 (stereo not drawn)	0.22
Cc1ccc(S(=O)(=O)c2nc(-c3ccco3)oc2SCc2ccccc2Cl)cc1	0.63
CN(Cc1ccc2nsnc2c1)C(=O)c1ccc2n[nH]nc2c1	0.04
CCc1ccc(-c2nn(-c3ccc(OC)cc3)c3c2cnc2ccc(OC)cc23)cc1	1.1
Nc1c(C(=O)Nc2ccc(F)c(F)c2)sc2nc(-c3ccncc3)ccc12	-0.61
CCOc1ccc(-c2nn(-c3ccc(F)cc3)c3c2cnc2ccc(F)cc23)cc1	-1.6
COc1ccc(C(=O)Nc2cc(-c3nc4ccccc4s3)ccc2OC)cc1	0.46
O=C(c1ccnc(N2CCC3C(C2)OCc2cnnn23)c1)N1CCCCC1 (stereo not drawn)	-1.9
